# From the supplement of paper PMC8728848
# Many of the other results were omitted from the sample, so the strongest signals are more common in it than they were.
# B1: PpFlo3 (Pichia pastoris) (protein)
# chain: MGSSHHHHHHSSGLVPRGSHMQESGNGTTSDTAYACDIGATPFDGFNATIYQYQASDDNSIQDPVFMSTGYLQRNQLHSTTGVTNPGFNIFTAGVATTTLYGIPNVNYQNMLLELKGYFRADASGNYGLSLRNIDDSAILFFGRETAFECCNENLIPLDEAPTDYSLFTIKEGEASTNPDSYTYTQYLEAGRYYPVRTFFANIRTRAVFNFTMTLPDGSELTDFQNYIFQFGALNQ
# Tests used:
# Test in all cases: glycan array binding signal (z-score within array); higher = stronger binding
# Settings in all cases: glycan notation: IUPAC condensed, linker removed
# [1] = target: Fuc(a1-2)Gal(b1-3)GalNAc
# Method in brief: (§1)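 Glycan array data were curated from 3228 arrays in the Consortium for Functional Glycomics database and kept only where the protein sequence was available. Glycan names were converted to IUPAC-condensed notation, and columns mapping to the same glycan were averaged. The binding signal is a within-array Z-score, averaged across arrays of the same protein sequence at different concentrations or buffers and across linkers. Negative Z-scores can be read as non-binding.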
# [2] = target: Fuc(a1-2)Gal(b1-3)GalNAc(a1-3)[Fuc(a1-2)]Gal(b1-4)GlcNAc
# Method in brief: as §1
# [3] = target: Fuc(a1-2)Gal(b1-4)GlcNAc
# Method in brief: as §1
# [4] = target: Fuc(a1-2)Gal(b1-4)GlcNAc(b1-2)Man(a1-3)[Fuc(a1-2)Gal(b1-4)GlcNAc(b1-2)Man(a1-6)]Man(b1-4)GlcNAc(b1-4)[Fuc(a1-6)]GlcNAc
# Method in brief: as §1
# [5] = target: Fuc(a1-2)Gal(b1-4)[Fuc(a1-3)]GlcNAc
# Method in brief: as §1
# [6] = target: Fuc(a1-2)Gal(b1-4)[Fuc(a1-3)]GlcNAc(b1-3)Gal(b1-4)[Fuc(a1-3)]GlcNAc(b1-3)Gal(b1-4)[Fuc(a1-3)]GlcNAc
# Method in brief: as §1
# [7] = target: Fuc(a1-2)Gal6S(b1-4)Glc
# Method in brief: as §1
# [8] = target: Fuc(a1-2)[Gal(a1-3)]Gal(b1-3)GlcNAc(b1-2)Man(a1-3)[Fuc(a1-2)[Gal(a1-3)]Gal(b1-3)GlcNAc(b1-2)Man(a1-6)]Man(b1-4)GlcNAc(b1-4)GlcNAc
# Method in brief: as §1
# [9] = target: Fuc(a1-2)[GalNAc(a1-3)]Gal
# Method in brief: as §1
# [10] = target: Fuc(a1-2)[GalNAc(a1-3)]Gal(b1-3)GlcNAc(b1-3)GalNAc
# Method in brief: as §1
# [11] = target: Fuc(a1-2)[GalNAc(a1-3)]Gal(b1-4)GlcNAc(b1-3)Gal(b1-4)GlcNAc(b1-3)Gal(b1-4)GlcNAc
# Method in brief: as §1
# [12] = target: Fuc(a1-3)[Gal(b1-4)]GlcNAc(b1-4)Gal(b1-4)[Fuc(a1-3)]GlcNAc
# Method in brief: as §1
# [13] = target: Fuc(a1-3)[Gal(b1-4)]GlcNAc(b1-6)GalNAc
# Method in brief: as §1
# [14] = target: Gal(a1-4)Gal(b1-4)GlcNAc
# Method in brief: as §1
# [15] = target: Gal(b1-3)GlcNAc
# Method in brief: as §1
# [16] = target: Gal(b1-3)GlcNAc(b1-3)GalNAc
# Method in brief: as §1
# [17] = target: Gal(b1-4)Glc6S
# Method in brief: as §1
# [18] = target: Gal(b1-4)GlcNAc(b1-2)Man(a1-3)[Man(a1-6)]Man(b1-4)GlcNAc(b1-4)GlcNAc
# Method in brief: as §1
# [19] = target: Gal(b1-6)Gal
# Method in brief: as §1
# [20] = target: Gal3S(b1-3)[Fuc(a1-4)]GlcNAc
# Method in brief: as §1
# [21] = target: Gal3S6S(b1-4)GlcNAc
# Method in brief: as §1
# [22] = target: Gal3S6S(b1-4)GlcNAc6S
# Method in brief: as §1
# [23] = target: GalNAc(b1-3)GalNAc
# Method in brief: as §1
# [24] = target: Glc(a1-4)Glc(a1-4)Glc(a1-4)Glc
# Method in brief: as §1
# [25] = target: Glc(b1-4)Glc
# Method in brief: as §1
# [26] = target: GlcNAc(b1-2)[GlcNAc(b1-4)]Man(a1-3)[GlcNAc(b1-2)Man(a1-6)]Man(b1-4)GlcNAc(b1-4)GlcNAc
# Method in brief: as §1
# [27] = target: GlcNAc(b1-3)Gal(b1-4)Glc
# Method in brief: as §1
# [28] = target: GlcNAc(b1-3)GalNAc
# Method in brief: as §1
# [29] = target: GlcNAc(b1-3)Man
# Method in brief: as §1
# [30] = target: GlcNAc(b1-3)[GlcNAc(b1-6)]GalNAc
# Method in brief: as §1
# [31] = target: Man(a1-2)Man(a1-6)[Man(a1-3)]Man(a1-6)[Man(a1-2)Man(a1-2)Man(a1-3)]Man(b1-4)GlcNAc(b1-4)GlcNAc
# Method in brief: as §1
# [32] = target: Neu5Ac(a2-3)Gal
# Method in brief: as §1
# [33] = target: Neu5Ac(a2-3)Gal(b1-4)[Fuc(a1-3)]GlcNAc(b1-3)Gal(b1-4)[Fuc(a1-3)]GlcNAc(b1-3)Gal(b1-4)[Fuc(a1-3)]GlcNAc
# Method in brief: as §1
# [34] = target: Neu5Ac(a2-3)[GalNAc(b1-4)]Gal(b1-4)GlcNAc
# Method in brief: as §1
# [35] = target: Neu5Ac(a2-6)Gal(b1-4)GlcNAc
# Method in brief: as §1
# [36] = target: Neu5Ac(a2-6)Gal(b1-4)GlcNAc(b1-2)Man(a1-3)[Man(a1-6)]Man(b1-4)GlcNAc(b1-4)GlcNAc
# Method in brief: as §1
# [37] = target: Neu5Ac(a2-6)Gal(b1-4)GlcNAc(b1-2)Man(a1-6)[GlcNAc(b1-2)Man(a1-3)]Man(b1-4)GlcNAc(b1-4)GlcNAc
# Method in brief: as §1
# [38] = target: Neu5Ac(a2-8)Neu5Ac(a2-3)Gal(b1-3)GalNAc(b1-4)[Neu5Ac(a2-8)Neu5Ac(a2-3)]Gal(b1-4)Glc
# Method in brief: as §1
# [39] = target: Neu5Ac9Ac(a2-3)Gal(b1-3)GlcNAc
# Method in brief: as §1
# [40] = target: Neu5Gc(a2-3)Gal(b1-4)Glc
# Method in brief: as §1
binder,measurement,setting,value
B1,glycan array binding signal (z-score),[1],-0.256
same,glycan array binding signal (z-score),[2],-0.217
same,glycan array binding signal (z-score),[3],-0.242
same,glycan array binding signal (z-score),[4],-0.263
same,glycan array binding signal (z-score),[5],4.84
same,glycan array binding signal (z-score),[6],4.32
same,glycan array binding signal (z-score),[7],-0.279
same,glycan array binding signal (z-score),[8],-0.259
same,glycan array binding signal (z-score),[9],-0.298
same,glycan array binding signal (z-score),[10],-0.014
same,glycan array binding signal (z-score),[11],-0.303
same,glycan array binding signal (z-score),[12],2.75
same,glycan array binding signal (z-score),[13],-0.238
same,glycan array binding signal (z-score),[14],-0.139
same,glycan array binding signal (z-score),[15],-0.201
same,glycan array binding signal (z-score),[16],-0.296
same,glycan array binding signal (z-score),[17],4.38
same,glycan array binding signal (z-score),[18],-0.233
same,glycan array binding signal (z-score),[19],-0.281
same,glycan array binding signal (z-score),[20],5.08
same,glycan array binding signal (z-score),[21],-0.27
same,glycan array binding signal (z-score),[22],-0.269
same,glycan array binding signal (z-score),[23],5.1
same,glycan array binding signal (z-score),[24],-0.242
same,glycan array binding signal (z-score),[25],-0.246
same,glycan array binding signal (z-score),[26],4.67
same,glycan array binding signal (z-score),[27],-0.291
same,glycan array binding signal (z-score),[28],-0.266
same,glycan array binding signal (z-score),[29],6.76
same,glycan array binding signal (z-score),[30],1.75
same,glycan array binding signal (z-score),[31],-0.271
same,glycan array binding signal (z-score),[32],-0.283
same,glycan array binding signal (z-score),[33],-0.266
same,glycan array binding signal (z-score),[34],-0.272
same,glycan array binding signal (z-score),[35],-0.282
same,glycan array binding signal (z-score),[36],-0.281
same,glycan array binding signal (z-score),[37],4.82
same,glycan array binding signal (z-score),[38],-0.017
same,glycan array binding signal (z-score),[39],-0.267
same,glycan array binding signal (z-score),[40],-0.276
